The nature of assay [1]: qHTS assay to identify small molecule antagonists of the vitamin D receptor (VDR) signaling pathway - cell viability counter screen (AID 743225). Note: nearly all actives have a fitted effect of over 50% in size. Put shortly: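 Cytotoxicity toward the VDR-bla HEK 293T line was scored by ATP-based CellTiter-Glo luminescence, read in the wells already used for the beta-lactamase readout after 16 h compound treatment under 3 nM 1-alpha,25-dihydroxyvitamin D3 stimulation.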
Background: In qHTS, concentration-response curves come from the screen itself.

Assay [2] is described as follows: qHTS assay to identify small molecule agonists of the NFkB signaling pathway (AID 1159509; active = well fitted curve in the direction sought with a large enough effect in the signal ratio in the repeat runs, not every such curve was filed as active; the % refers to the signal ratio; note: series mostly up to about 61 µM). Put shortly: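 Readout: FRET fluorescence, 405 nm excitation, 460/530 nm emission; beta-lactamase expression disrupts FRET. Cells: ME-180 stably carrying NF-kB-driven bla reporter. Compound exposure 5 hr, 37 C, 5% CO2.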
Assay [3] in a line: qHTS assay to identify small molecule agonists of the NFkB signaling pathway - cell viability counter screen (AID 1159515; calls by dose curve; note: series mostly up to about 61 µM; nearly all actives have a fitted effect of over 55% in size). In a few lines: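 Counter screen run alongside the NFkB-bla agonist assay: ME-180 reporter cells exposed to compounds for 5 hr, then lysed with CellTiter-Glo in the same wells. Luminescence, read after 30 min, reflects viable cells.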
The nature of assay [4]: qHTS assay to identify small molecule agonists of the endoplasmic reticulum stress response signaling pathway - cell viability counter screen (AID 1159517; calls by dose curve; note: series mostly up to about 61 µM; nearly all actives have a fitted effect of over 50% in size). In a few lines:
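Steps: seed 1,500 ESRE-bla HeLa cells per well; incubate overnight at 37 C, 5% CO2; add compounds in DMSO for 5 hr; run FRET substrate 2 hr RT; add CellTiter-Glo, wait 30 min, read luminescence.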

The nature of assay [5]: qHTS assay to identify small molecule antagonists of the retinoid-related orphan receptor gamma (ROR-gamma) signaling pathway - cell viability counter screen (AID 1159520). Note: nearly all actives have a fitted effect of over 50% in size. Put shortly:
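Tet-on ROR gamma CHO cells were given compounds for 2 hr, then doxycycline hyclate at 1 uM final, and incubated 16 hr at 37 C. Viability was measured as ATP content by CellTiter-Glo luminescence.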

Assay [6] in a line: qHTS assay to identify small molecule agonists of the AP-1 signaling pathway - cell viability counter screen (AID 1159525; calls by dose curve; note: nearly all actives have a fitted effect of over 55% in size). Put shortly: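 Same-well cytotoxicity counter screen of the Tox21 10K library in ME-180 cells. The readout is ATP-dependent luminescence after 5 h compound treatment. Data are normalised to DMSO and tetra n-octyl ammonium bromide controls.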
The nature of assay [7]: qHTS assay to identify small molecule agonists of the AP-1 signaling pathway (AID 1159526; calls by dose curve).
For assay [8], the target named is Retinoic acid receptor RXR-alpha (Homo sapiens) (UniProt P19793). The experiment in a line: qHTS assay to identify small molecule agonists of the RXR signaling pathway (AID 1159527; calls by dose curve; note: nearly all actives have a fitted effect of over 35% in size). Put shortly: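 Reporter activation is measured as beta-lactamase activity via FRET substrate cleavage (emission 460/530 nm) in HEK 293T cells expressing an RXR-alpha-driven bla construct, following 16 hr compound exposure at 37 C.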

A short description of assay [9]: qHTS assay to identify small molecule agonists of the RXR signaling pathway - cell viability counter screen (AID 1159529). Note: series mostly up to about 77 µM; nearly all actives have a fitted effect of over 50% in size. Put shortly:
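Tox21 10K compounds were tested for cytotoxicity against GeneBLAzer RXR-alpha HEK 293T cells grown in 2% charcoal-stripped FBS. Exposure lasted 16 hr at 37 C, 5% CO2; viability read by CellTiter-Glo luminescence.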

Assay [10] is described as follows: qHTS assay to identify small molecule antagonists of the retinoid acid receptor (RAR) signaling pathway - cell viability counter screen (AID 1159551). Note: nearly all actives have a fitted effect of over 35% in size. Put shortly: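 Measured by luminescent ATP detection, viability reflects C3RL4 cells treated 6 h at 37 C with test chemicals in the presence of 1 uM (final) retinol.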
The nature of assay [11]: qHTS assay to identify small molecule antagonists of the retinoic acid receptor (RAR) signaling pathway (AID 1159552; note: nearly all actives have a fitted effect of over 50% in size). Put shortly: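 Overnight-plated C3RL4 reporter cells get compound, then retinol to 1 uM final; plates sit 6 hr at 37 C, 5% CO2. A luciferase reagent is added and light output recorded after 30 min at room temperature.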
Assay [12] can be described thus: qHTS assay to identify small molecule agonists of the retinoic acid receptor (RAR) signaling pathway (AID 1159553). Note: potency is the fitted concentration of half-maximal effect. Put shortly: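 6 hr compound exposure (DMSO vehicle) of overnight-plated C3RL4 RARE-luc cells at 37 C; luminescence quantified after 30 min RT with luciferase reagent.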
A short description of assay [13]: qHTS assay to identify small molecule antagonists of the estrogen related receptor (ERR) signaling pathway from Tox21 library - cell viability counter screen (AID 1224834). Note: nearly all actives have a fitted effect of over 30% in size. Put shortly: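 Seeded ERR cells were rested 6 h at 37 C/5% CO2 before compounds, positive and negative controls or DMSO were added. Incubation continued for 17.5 h, and viability was then quantified by CellTiter-Fluor fluorescence.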

Assay [14] is described as follows: qHTS assay to identify small molecule agonists of the endoplasmic reticulum stress response signaling pathway (AID 1159516; active = well fitted activation curve with a large enough effect in the signal ratio in the repeat runs, not every such curve was filed as active; the % refers to the signal ratio). Put shortly: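 For this screen, HeLa cells stably carrying beta-lactamase under the ER stress response element received test compounds, positive controls or DMSO for 5 hr at 37 C; B/G FRET substrate was then added and dual-wavelength emission recorded.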

Assay [15] has as its target Nuclear receptor ROR-gamma (Homo sapiens) (UniProt P51449). As to the kind of experiment: qHTS assay to identify small molecule antagonists of the retinoid-related orphan receptor gamma (ROR-gamma) signaling pathway (AID 1159521; note: nearly all actives have a fitted effect of over 50% in size; note: potency is the fitted concentration of half-maximal effect). In a few lines: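 Readout: ONE-Glo luciferase luminescence, 30 min at room temperature. System: Tet-on RORγ CHO, RORE-LUC. Sequence: compound 2 h, doxycycline 1 uM final, 16 h at 37 C.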

The nature of assay [16]: qHTS assay to identify small molecule antagonists of the estrogen related receptor (ERR) signaling pathway (AID 1224819). Put shortly: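 Compounds dissolved in DMSO were pin-transferred onto ERR cells that had been plated 6 h earlier, and cells were then incubated 18 h at 37 C; signal was luciferase luminescence via One-Glo.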
The nature of assay [17]: qHTS assay to identify small molecule agonists of the estrogen related receptor (ERR) signaling pathway (AID 1224820). In a few lines: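 Luminescence readout (One-Glo, 30 min RT) from NTP-supplied ERR cell line exposed to compounds for 18 h at 37 C. Cells seeded 2,000 per well and pre-incubated 6 h before pin-tool compound transfer.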
For assay [18], the system named is estrogen-related receptor alpha (ERRalpha) with PGC-1alpha coactivator, human. As to the kind of experiment: qHTS assay to identify small molecule antagonists of the estrogen related receptor signaling pathway with the pleiotropic PPARgamma coactivator (PGC) (AID 1224821; calls by dose curve). In a few lines:
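PGC/ERR reporter cells; 6 h pre-incubation 37 C/5% CO2; pin-tool compound in DMSO, 18 h 37 C; One-Glo added, 30 min RT; luminescence read. qHTS antagonist mode.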

The nature of assay [19]: qHTS assay to identify small molecule antagonists of the estrogen related receptor signaling pathway with the pleiotropic PPARgamma coactivator (PGC) cell viability counter screen (AID 1224822; note: series mostly up to about 46 µM). Put shortly: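 Counter screen for cell viability: PGC/ERR cells, 6 h pre-incubation after plating, 17.5 h compound exposure at 37 C, fluorescence from CellTiter-Fluor after 30 min.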

The nature of assay [20]: qHTS assay to identify small molecule agonists of the estrogen related receptor signaling pathway with the pleiotropic PPARgamma coactivator (PGC) (AID 1224823). Put shortly:
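Luminescence readout (One-Glo, 30 min RT) from PGC/ERR cell line treated 18 h at 37 C with pin-tool-delivered DMSO compound solutions; cells plated 6 h before dosing. Quantitative HTS format.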

Inconclusive results are not listed. A number with no mark means an inactive call. Calls of active or inactive are those of the source. Unless noted, calls come from the whole dose curve; as a rule, active = well fitted curve in the direction sought with a large enough effect in the repeat runs; inconclusive = weak or mixed curves; inactive = no such curve, though single readings can be large; an effect the other way counts as inactive or inconclusive.

Retinoic acid receptor RXR-alpha (Homo sapiens), sequence (P19793 whole entry, looked up): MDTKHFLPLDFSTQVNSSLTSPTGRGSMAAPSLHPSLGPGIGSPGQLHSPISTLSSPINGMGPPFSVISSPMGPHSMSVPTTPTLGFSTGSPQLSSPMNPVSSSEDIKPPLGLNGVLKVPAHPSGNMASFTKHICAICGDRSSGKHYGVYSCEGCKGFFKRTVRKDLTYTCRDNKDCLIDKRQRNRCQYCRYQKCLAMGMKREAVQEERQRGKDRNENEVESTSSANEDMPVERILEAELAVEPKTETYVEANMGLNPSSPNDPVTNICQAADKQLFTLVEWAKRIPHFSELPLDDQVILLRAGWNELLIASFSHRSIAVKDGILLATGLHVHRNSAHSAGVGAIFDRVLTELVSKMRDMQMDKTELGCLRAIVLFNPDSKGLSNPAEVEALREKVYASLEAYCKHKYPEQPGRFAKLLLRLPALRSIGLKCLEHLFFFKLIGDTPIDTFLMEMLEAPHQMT

For `CC(=O)OC1C2(C)CCC(C2)C1(C)C` (stereo unspecified), the Potency entry in assay [1], in [5], in assay [7], in assay [8], in assay [9] and in assay [11] was “inactive” throughout. Also, the Potency entry in assay [12] and in assay [13] was “inactive” each time. Moreover, the compound was called inactive in assay [2], in assay [3], in assay [4], in [6] and in assay [10].
Consider `CNCCC(Oc1ccccc1OC)c1ccccc1` (stereo unspecified), for which the Potency entry in assay [1], in assay [5], in assay [15], in assay [8], in [9] and in assay [13] was “inactive” in each case. Also, the compound was called inactive in [2], in assay [14], in assay [4], in assay [6], in assay [10] and in [16]. Further, the compound was classed as inactive in assay [17], in assay [18], in [19] and in [20].
For the compound `CC1(C)C(=O)N(Cl)C(=O)N1Br`, the Potency entry in assay [1], in assay [5], in assay [7], in [8], in assay [9] and in assay [11] was “inactive” in each case. Further, the Potency result in [13] was “inactive”. For the same compound, the compound was called inactive in [2], in [3], in [4], in assay [6] and in [10].
Consider `CC(C)=CCCC(C)CCOC=O` (stereo unspecified), for which the Potency entry in assay [1], in [5], in assay [15], in [11] and in [13] was “inactive” in each case. For the same compound, the compound was classed as inactive in assay [2], in [3], in [4], in [6] and in assay [10].
On to `CC(=O)Nc1ccc(C)c(Cl)c1`, for which the Potency entry in assay [1], in [5], in assay [7], in assay [8], in [9] and in assay [11] was “inactive” throughout. Besides, the Potency entry in assay [12] and in [13] was “inactive” throughout. The compound was classed as inactive in assay [2], in assay [3], in assay [4] and in [10].
Turning to `O=C(O)[C@@H]1CSCN1`, the Potency entry in assay [1], in [5], in assay [7], in [8], in assay [11] and in [12] was “inactive” each time. In assay [13], the Potency entry is “inactive”. In addition, the outcome in assay [2], in assay [3], in assay [14], in assay [4] and in [10] was inactive.
Consider `Cc1ccc([N+](=O)[O-])c(N)c1`, for which the Potency entry in [1], in assay [5], in assay [15] and in [9] was “inactive” throughout. The result in assay [2], in assay [3], in assay [4], in assay [6] and in assay [10] was inactive.
As to `CCOc1ccc2nc(N)sc2c1`, the Potency result in assay [1], in assay [5], in assay [7], in [8], in [9] and in [11] was “inactive” in each case. Moreover, the result in assay [2], in assay [3], in [4] and in assay [10] was inactive. In assay [12], the Potency was 3.83 µM (active).
As to `C=CCCC=C`, the Potency result in [1], in assay [5], in assay [15], in assay [8], in [9] and in [11] was “inactive” throughout. The result in assay [2], in assay [3], in assay [4], in assay [6] and in assay [10] was inactive.
Take `CC(=O)N[C@@H](CC(C)C)C(=O)O`: the Potency result in assay [1], in assay [5], in assay [7], in [8], in assay [11] and in assay [12] was “inactive” each time. In addition, the Potency entry in assay [13] was “inactive”. In addition, the call in assay [2], in assay [3], in assay [4] and in assay [10] was inactive.
Consider `OCC(CBr)(CBr)CBr`, for which the Potency entry in assay [1], in assay [5], in assay [15], in [7], in assay [8] and in assay [12] was “inactive” each time. In assay [13], the Potency entry was “inactive”. Besides, the call in assay [2], in [3], in assay [4] and in assay [10] was inactive.
On to `CC(Oc1c(Cl)cccc1Cl)C1=NCCN1` (stereo unspecified), for which the Potency entry in [1], in assay [5], in assay [15], in assay [8], in assay [9] and in assay [11] was “inactive” throughout. Besides, the compound was called inactive in assay [2], in [3], in assay [4], in [6] and in assay [10].
Turning to `NC(=O)NS(=O)(=O)c1ccc(Cl)cc1`, the Potency entry in [1], in assay [5], in [7], in assay [8], in assay [9] and in [11] was “inactive” each time. Besides, the Potency result in assay [12] was “inactive”. The result in assay [2], in assay [3], in assay [4], in assay [6] and in [10] was inactive.
For `Nc1ccc2ccccc2c1S(=O)(=O)O`, the Potency entry in [1], in assay [5], in assay [15], in [9], in [11] and in assay [13] was “inactive” throughout. For the same compound, the outcome in assay [2], in [3], in [4], in assay [6] and in assay [10] was inactive. Also, the Potency in assay [12] is 24.8 µM (active).
`CC(CNC1CCCCC1)OC(=O)c1ccccc1` (stereo unspecified): the Potency entry in assay [1], in [5], in assay [7], in assay [8], in [9] and in [11] was “inactive” in each case. Further, the Potency entry in [12] and in assay [13] was “inactive” throughout. Besides, the outcome in assay [2], in assay [3], in [4] and in assay [10] was inactive.
For the compound `CC1=CC(=O)CC(C)(C)C1=O`, the Potency entry in assay [1], in [5], in [7], in assay [8], in assay [9] and in [11] was “inactive” throughout. For the same compound, the Potency result in assay [13] is “inactive”. The compound was called inactive in [2], in assay [3], in [4] and in assay [10].
Turning to `CC(C)O`, the Potency result in assay [1], in [5], in assay [9] and in assay [13] was “inactive” each time. For the same compound, the compound was called inactive in [2], in assay [3], in assay [4] and in assay [10]. Also, the Potency in assay [15] is 65.6 µM (active).
In the case of `CCCCNC(=S)NCCCC`, the Potency entry in [1], in [5], in [15], in assay [9] and in [11] was “inactive” throughout. The compound was classed as inactive in assay [2], in assay [3], in assay [4], in [6] and in assay [10].
Regarding `Cc1c[nH]c(=S)[nH]c1=O`, the Potency entry in [1], in assay [5], in [15], in [8], in [9] and in assay [11] was “inactive” in each case. Further, the compound was classed as inactive in assay [2], in [14], in [4], in [6] and in [10].

(Values after PubChem BioAssay (Tox21).)
